{
  "source": "PubChem BioAssay AID588790",
  "about": "(National Center for Advancing Translational Sciences (NCATS), 2011)",
  "note": "Hit rate of the full screen: of about 1,200 compounds, about 85 (7%) were called active. Only a selection was taken, and actives are over-represented in it overall. A number with no mark means an inactive call. The call rests on the fitted dose curve. Potency means the concentration at half of the fitted maximal effect.",
  "data": [
    {"molecular_target": "Beta-2 adrenergic receptor (Homo sapiens) (UniProt P07550)", "sequence (P07550 whole entry, looked up)": "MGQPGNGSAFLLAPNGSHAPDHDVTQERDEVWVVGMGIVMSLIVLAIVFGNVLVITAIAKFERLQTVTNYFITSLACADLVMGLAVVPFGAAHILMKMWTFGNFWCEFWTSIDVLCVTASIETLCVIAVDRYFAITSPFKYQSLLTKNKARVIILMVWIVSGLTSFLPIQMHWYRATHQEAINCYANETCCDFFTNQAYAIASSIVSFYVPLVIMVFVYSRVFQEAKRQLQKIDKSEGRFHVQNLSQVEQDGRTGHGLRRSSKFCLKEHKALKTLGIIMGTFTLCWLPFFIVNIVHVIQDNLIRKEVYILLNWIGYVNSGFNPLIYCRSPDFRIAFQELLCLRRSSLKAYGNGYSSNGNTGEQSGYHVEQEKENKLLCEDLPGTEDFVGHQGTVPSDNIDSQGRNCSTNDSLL", "experiment": "qHTS assay of beta-arrestin-biased ligands of beta2-adrenergic receptor: Hit Validation with GloSensor; on activation: 0% is about no effect", "conditions": "W9-Glo22F cells, GloSensor cAMP luminescence, beta2AR agonism; activation: at 46.1 µM (top of the series)", "from_the_text": "The concept of biased agonism is an emerging concept of molecular pharmacology which proposes that seven transmembrane receptors (7TMRs) or G protein-coupled receptors (GPCRs), exist in multiple signaling conformations and complexes and that ligands (either agonists or antagonists) can induce signaling biased responses for distinct signal transduction cascades.\nFurthermore, accumulating evidence over the last decade has drawn attention to a novel function of beta-arrestins as signal transducers that scaffold various signaling molecules upon activation of 7TMRs. […] This beta-arrestin-biased signaling presumably leads to distinct physiological outcomes from those by G protein activation.\nAdditionally, the active receptor conformations which […] on this beta-arrestin signaling are likely different from those activating G protein signaling\nThe goal of this screening project is to discover and optimize novel beta-arrestin-biased ligands for beta2-AR signaling. A luminescent cell-based assay for beta2-AR-mediated agonism, known as the Tango assay, has been validated in which ligand binding of a recombinant beta2-AR and subsequent recruitment of a recombinant beta-arrestin lead to the release of the transcriptional activator tTA, which upregulates transcription of a tTA-responsive luciferase gene. […] After compounds were identified in this primary screen, they were tested in a counter screen that used luminescence as measure through the GloSensor reagent.\nNIH Molecular Libraries Probe Production Network [MLPCN]\nNIH Chemical Genomics Center [NCGC]\nPI: Bryan Roth (UNC) and Bob Lefkowitz (Duke)\n2 uL of W9-Glo22F cells are dispensed into a white 1536-well plate. They are incubated overnight at 37 deg C at 5% CO2. 23 nL of compounds and controls are pinned into the wells. Then 2 uL of GloSensor is added and the plate is incubated for 10 min at room temperature.The plates are then read on the ViewLux for luminescence.", "values": [
      {"smiles": "Cc1ccc(/C=C2/C(=O)N(c3ccccc3)C(=S)N2C)o1", "activation": "-1.16%"},
      {"smiles": "C#CCn1c(=NC(=O)CSC(C)=O)sc2cc(F)ccc21", "activation": "8.6%"},
      {"smiles": "CCNc1nc(NC(C)CC)nc(ON=C(C)C)n1", "note": "(stereo not drawn)", "Potency": "32.6 µM (active)"},
      {"smiles": "C/C(=N\\NC(=S)NCc1ccccc1)c1ccccc1F", "activation": "2.48%"},
      {"smiles": "CCNc1nc(NCC)nc(N/N=C/c2ccc(N(C)C)cc2)n1", "activation": "-2.33%"},
      {"smiles": "O=C(COC(=O)c1ccccn1)c1ccc([N+](=O)[O-])cc1", "activation": "4.96%"},
      {"smiles": "O=[N+]([O-])c1ccc(O)c2ncccc12", "activation": "0.306%"},
      {"smiles": "COc1ccccc1N=NC1C(=O)N(C(N)=S)N=C1C", "note": "(stereo not drawn)", "activation": "8.6%"},
      {"smiles": "C=CCNC(=S)Nc1cc(C)ccn1", "activation": "0.306%"},
      {"smiles": "O=C(O)CC1S/C(=N/N=C2CCCCC2)N(c2ccccc2)C1=O", "note": "(stereo not drawn)", "activation": "-1.16%"},
      {"smiles": "COc1ccc(C(CNC(=O)c2ccc(C)c(S(=O)(=O)Nc3ccccc3OC)c2)N2CCCC2)cc1", "note": "(stereo not drawn)", "activation": "0.306%"},
      {"smiles": "N/C(=C\\C(=O)c1cc(Cl)ccc1O)C(Cl)(Cl)Cl", "Potency": "23.1 µM (active)"},
      {"smiles": "C=CCn1c(CCn2c3ccccc3c3ccccc32)n[nH]c1=S", "activation": "-1.16%"},
      {"smiles": "O=C(COC(=O)c1n[nH]c(=O)c2ccccc12)NCc1ccccc1", "activation": "8.45%"},
      {"smiles": "COc1ccccc1-c1cc(C(=O)N2CCN(c3ccccc3OC)CC2)no1", "activation": "0.153%"},
      {"smiles": "Clc1ccc(OCc2nc(-c3ccccn3)n[nH]2)cc1", "activation": "0%"},
      {"smiles": "CC(c1ccccc1)n1c(-c2ccc(C(C)(C)C)cc2)n[nH]c1=S", "note": "(stereo not drawn)", "activation": "-2.33%"},
      {"smiles": "CCC(C)NC(=O)C1CCN(S(=O)(=O)N2CCC3(CC2)OCCO3)CC1", "note": "(stereo not drawn)", "activation": "-1.16%"},
      {"smiles": "COc1ccc(/C(C)=N/Nc2nc3ccccc3nc2C)cc1OC", "Potency": "25.9 µM (active)"},
      {"smiles": "CC1=NN(C(N)=S)C(=O)C1N=Nc1ccc(F)cc1", "note": "(stereo not drawn)", "activation": "0.306%"},
      {"smiles": "Cc1cc(C)nc(-n2nc(C)cc2NC(=O)CNC2CCCCC2)n1", "activation": "1.16%"},
      {"smiles": "CCNc1nc(NCC)nc(-n2nc(C)cc2C)n1", "activation": "9.76%"},
      {"smiles": "Cc1cc(N2Cc3ccccc3C2)ccc1C=O", "activation": "0.459%"},
      {"smiles": "NC(=S)N=Nc1c(O)n(CCCl)c2ccc(Cl)cc12", "Potency": "32.6 µM (active)"},
      {"smiles": "O=C(NCc1ccco1)c1cccn2c(=O)c3c4c(sc3nc12)CCCC4", "activation": "4.8%"},
      {"smiles": "O=C(COC(=O)c1ccc(CO)cc1)NCc1cccs1", "activation": "80.4% (active)"},
      {"smiles": "C/C(CCC1CC(C)(C)OC1=O)=N\\NC(N)=S", "note": "(stereo not drawn)", "activation": "-2.48%"},
      {"smiles": "COc1cccc(C(=O)C2CCCN(Cc3cccc(-n4nc(C)cc4C)c3)C2)c1", "note": "(stereo not drawn)", "activation": "12.8%"},
      {"smiles": "Cc1cc(-c2n[nH]c(=S)n2/N=C/C(Cl)=C/c2ccccc2)n[nH]1", "Potency": "36.6 µM (active)"},
      {"smiles": "CCCC(=O)NC(=S)Nc1ccc(Cl)cn1", "activation": "2.48%"},
      {"smiles": "O=C(CNC(=O)C(c1ccccc1)c1ccccc1)N/N=C\\c1cccc(O)c1", "activation": "-0.857%"},
      {"smiles": "O=c1c2cn[nH]c2nc(SCc2ccccc2F)n1-c1ccc(Br)cc1", "activation": "0%"},
      {"smiles": "CN(C)S(=O)(=O)c1cccc(NC(=S)N/N=C/c2ccco2)c1", "activation": "0.306%"},
      {"smiles": "CNC(=S)N/N=C/C1=CCC2CC1C2(C)C", "note": "(stereo not drawn)", "activation": "0%"},
      {"smiles": "Oc1ccc(NCc2cccs2)cc1", "activation": "1.16%"},
      {"smiles": "CCOC(=O)N1C/C(=C\\c2ccccc2)C(=O)/C(=C/c2ccccc2)C1", "activation": "0.153%"},
      {"smiles": "CCCCCCCCN1C(=O)N(C)C(N(O)C(=O)NC)C1(C)C", "note": "(stereo not drawn)", "activation": "-2.17%"},
      {"smiles": "Cc1cccc(N=C2NC(=O)/C(=C/c3cccs3)S2)c1", "Potency": "1.03 µM (active)"},
      {"smiles": "CCc1cc2c(SCC(=O)Nc3ccc(Cl)cn3)ncnc2s1", "activation": "0%"},
      {"smiles": "S=C(NN=C1CCN(Cc2ccccc2)CC1)NC1CCCCC1", "activation": "-1.01%"},
      {"smiles": "O=C(CN1C(=O)C2C3CC(C(Br)C3Br)C2C1=O)N1CCN(Cc2ccccc2)CC1", "note": "(stereo not drawn)", "activation": "0.153%"},
      {"smiles": "COc1ccc(N2C(=O)C(CC(=O)Nc3ccc(Cl)cc3)N(NC(=O)c3cccc(F)c3)C2=S)cc1", "note": "(stereo not drawn)", "activation": "0.306%"},
      {"smiles": "COc1ccc(C(=O)C2CCCN(Cc3cnc(N4CCCC4)s3)C2)cc1OC", "note": "(stereo not drawn)", "activation": "-1.16%"},
      {"smiles": "Cc1cc(C(=O)CN2C(=O)NC3(CCCc4ccccc43)C2=O)c(C)n1C", "note": "(stereo not drawn)", "activation": "0%"},
      {"smiles": "O=C(NCCN1CCOCC1)c1cc(Br)ccc1Cl", "activation": "-1.16%"},
      {"smiles": "O=C(NCC1CCCO1)c1ccc(CS(=O)(=O)c2ccc(Br)cc2)o1", "note": "(stereo not drawn)", "activation": "-1.01%"},
      {"smiles": "CNc1sc(C(=O)c2ccccc2F)c(N)c1-c1nc2ccccc2s1", "Potency": "18.4 µM (active)"},
      {"smiles": "c1coc(CNc2nc3nonc3nc2NCc2ccco2)c1", "activation": "6.12%"},
      {"smiles": "COc1cccc([C@@H]2Oc3ccc(Br)cc3C(=O)[C@H]2OC(=O)NC2CCCC2)c1", "activation": "-1.16%"},
      {"smiles": "CCN(CC)C(=O)[C@H]1CC(CC(=O)NCc2ccc(OC)c(OC)c2)C(=O)N2CCc3c([nH]c4ccccc34)[C@]12C", "note": "(stereo partly drawn)", "activation": "-1.16%"},
      {"smiles": "CC(=O)Nc1ccc(Nc2cc(C)nc3c(-c4ccccc4)c(C)nn23)cc1", "activation": "2.33%"},
      {"smiles": "CCCCCOCC1CC(C/C(C)=N/NC(N)=S)C(=O)O1", "note": "(stereo not drawn)", "activation": "-1.16%"},
      {"smiles": "CC(C)CC(=O)NC(=S)Nc1ccc(Cl)cn1", "activation": "-2.33%"},
      {"smiles": "O=C1c2ccccc2-c2onc3ccc(Oc4ccccc4)c1c23", "Potency": "13 µM (active)"},
      {"smiles": "CN(C)/C=C/C(=O)c1ccc(F)cc1", "activation": "0.306%"},
      {"smiles": "CCNC(=S)N/N=C/c1ccco1", "activation": "0%"},
      {"smiles": "CC1(C)CC(C)(c2ccc(O)cc2O)N(c2cccc(Cl)c2)C(=S)N1", "note": "(stereo not drawn)", "activation": "0.459%"},
      {"smiles": "CCOC(=O)C1=C(C)N(c2ccc(C)cc2)C(=O)/C1=C\\c1ccc(O)c(OC)c1", "Potency": "18.4 µM (active)"},
      {"smiles": "NC(=S)N/N=C1\\CCOc2ccc(F)cc21", "activation": "0%"},
      {"smiles": "COc1cc([N+](=O)[O-])c2nccnc2c1", "Potency": "16.4 µM (active)"},
      {"smiles": "CC1CN(C(=S)NC(=O)c2ccc([N+](=O)[O-])cc2)CC(C)O1", "note": "(stereo not drawn)", "activation": "0%"},
      {"smiles": "CCC(NC(C)C)C(O)c1ccc(O)c2[nH]c(=O)ccc12", "note": "(stereo not drawn)", "Potency": "0.0058 µM (active)"},
      {"smiles": "S=c1[nH]nc(-c2ccccc2)n1C1C=CCCC1", "note": "(stereo not drawn)", "activation": "-1.01%"},
      {"smiles": "COc1ccc(OCCCC(=O)Nc2nc(-c3ccccn3)cs2)cc1", "activation": "0.306%"},
      {"smiles": "Oc1ccc(NCc2ccc(OCc3ccccc3)cc2)cc1", "activation": "-2.33%"},
      {"smiles": "C/C(Cl)=C\\Cn1c(O)c(N=NC(N)=S)c2ccccc21", "activation": "6.12%"},
      {"smiles": "Fc1ccccc1/C=N/Nc1ncnc2ccccc12", "activation": "0.459%"},
      {"smiles": "COc1ccccc1NS(=O)(=O)c1cc(NC(=O)CNC(=O)c2ccc(C)s2)ccc1Cl", "activation": "0.306%"},
      {"smiles": "COc1ccc(CCNc2nc(-c3ccccn3)cs2)cc1OC", "Potency": "20.6 µM (active)"},
      {"smiles": "O=C(O)C12CC3CC(C1)CC(n1ncc(N4CCN(c5ccccc5)CC4)c(Cl)c1=O)(C3)C2", "activation": "0.306%"},
      {"smiles": "COc1cccc(Oc2cnc(N)nc2-c2ccc(OC)cc2O)c1", "Potency": "23.1 µM (active)"},
      {"smiles": "COc1ccc(/C=C/c2ccc3cccc(O)c3n2)c(OC)c1OC", "activation": "-1.01%"},
      {"smiles": "COc1ccc(NC(=S)Nc2cccc(C)n2)cc1", "activation": "2.33%"}
    ]}
  ]
}
